The values below come from PubChem BioAssay (NCI).

Compounds without any hit were thinned out: in the full panel of roughly 83,000, 20% have a hit.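 Activity criterion: percent growth below 10, measured after cells in 96-well plates were exposed to a single compound concentration for 48 hours.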 The source made the active and inactive calls.

The test system of the assay is HL-60(TB) leukemia. The assay is described as follows: NCI-60 one-dose screen, 48 h (100 = growth as untreated, 0 = no growth, -100 = all killed). Conditions: 10 µM unless noted.
For the molecule `CCc1cccc(C)c1NC(=O)c1sc2nc3c(cc2c1N)C(=O)CCC3`, the growth was -22.4% (active). The value for `COc1ccccc1NC1=C(N2CCCCC2)C(=O)c2ccccc2C1=O` was 72.6% (inactive); that for `CCOc1ccc(NC(=O)c2cc(OC)c(OC)c(OC)c2)cc1` was -8.94% (active). Turning to `COc1ccc(C2C=C(c3ccc(OC)c(OC)c3)N=C3SC=CN32)c(Br)c1` (stereo not given), the growth was 57.6% (inactive). Take `CC(=O)OCC1CCCO1` (stereo not given): the growth is 84.7% (inactive). The value for `COc1ccc2c(OCc3nnc4ccc(-c5ccccc5)nn34)ccnc2c1` was 106% [2.5 µM] (inactive); that for `O=C(N/N=C/c1ccc(Cl)cc1Cl)c1ccc2nc(-c3ccc(Cl)cc3)[nH]c2c1` was 5.77% (active); that for `C=C1C(=O)O[C@H]2[C@H]1CC/C(Cn1cc(-c3ccc(OC)cc3)nn1)=C\CC[C@@]1(C)O[C@@H]21` was -35.2% (active).

For the molecule `CC(=O)c1ccc(NCn2nc(-c3ccc(Cl)cc3)oc2=S)cc1`, the growth is 88.9% (inactive).

Consider `COc1ccc2[nH]c(=O)c(/C=N/Nc3nc(-c4ccccc4)cs3)c(O)c2c1`, for which the growth was 83.9% (inactive). The value for `Cc1nc2sc(C(=O)Nc3cccc4ncccc34)c(N)c2cc1C(C)O` (stereo not given) was 33% (inactive); that for `C=C1C(=O)O[C@H]2[C@H]1CC/C(COC(=O)c1ccc3ccccc3c1)=C\CC[C@@]1(C)O[C@@H]21` was -53.5% (active). For `O=C1/C(=C/c2ccc([N+](=O)[O-])s2)Oc2cc(Cl)ccc21`, the growth was -11.7% (active).

As for `COc1ccc2nc(-c3ccc(Cl)cc3)cc(-c3nnc(SC/C(=N\O)c4ccccc4)n3-c3ccccc3)c2c1`, the growth was 55.4% (inactive).

With `CCOC(=O)c1cc(C#N)n2ccc3ccccc3c12`, the growth is 92.1% (inactive). Take `Cc1ccc(Nc2nc(-c3cc(O)c(C)c(C)c3O)cs2)cc1`: the growth was 9.51% (active). Under `Nc1cc(NN=C(c2ccc(O)cc2)c2ccc(O)cc2)c([N+](=O)[O-])cc1[N+](=O)[O-]` stands 66.4% (inactive); under `CC(=O)Cc1cc(-c2cc(CC(C)=O)[nH]n2)n[nH]1`, 88.1% (inactive). Under `O=C1Nc2ccccc2/C1=C/c1cn(CCCn2c3ccccc3c(=O)c3ccccc32)c2ccccc12` stands 84% (inactive); under `COc1cc(C2C3=C(COC3=O)Nc3cc4c(cc32)CCC4)cc2c1OCO2` (stereo not given), 10.4% (inactive). The value for `COc1cc2c(cc1-c1c(C)noc1C)ncc1nc(C3CC3)n([C@H](C)COC(F)F)c12` was 31% (inactive); that for `C=C1C(=O)O[C@H]2[C@H]1CC/C(COC(=O)NCc1ccc(Cn3c(=O)sn(CCCl)c3=O)cc1)=C\CC[C@@]1(C)O[C@@H]21` was -21.4% (active). As to `CCCCn1c(-c2ccc(-c3nc(-c4ccc(Cl)cc4)no3)cc2)nc(-c2ccccc2)c1-c1ccccc1`, the growth is 61.4% (inactive). As for `C[C@@H]1CC[C@@H]2[C@@H]1[C@H](OC(=O)/C=C/c1ccccc1)[C@]1(CCCOCCOCCOCCOC(=O)CCCC[C@@H]3SC[C@@H]4NC(=O)N[C@@H]43)C[C@@H](OC(=O)CO)[C@@]2(C)O1`, the growth was 98.1% (inactive). Under `CCN(CC)c1ccc(/C=N/NC(=O)Cc2ccc(Nc3ccnc(C(F)(F)F)c3)cc2)c(O)c1` stands 0.765% (active); under `CC(=O)OC[C@H]1OC(Sc2sc(C(=O)c3ccc(Br)cc3)c(N)c2-c2nc3ccccc3s2)[C@H](OC(C)=O)[C@@H](OC(C)=O)[C@H]1OC(C)=O` (stereo not given in full), 105% (inactive). Under `Cc1c(C(=O)NCCC(=O)NO)sc2ncnc(Nc3ccc(F)c(Cl)c3)c12` stands 103% (inactive). Regarding `O=C(Nc1cccc(Cl)c1)c1cc(N=Nc2ccc([N+](=O)[O-])cc2Cl)ccc1O`, the growth was 38.2% (inactive). For the molecule `O=C1CSC(c2c(Cl)cccc2Cl)N1c1nc(Cl)cc(=O)[nH]1` (stereo not given), the growth is 161% (inactive). As for `CCCCN1CCN(c2ccc3nc(-c4ccc5nc(-c6ccc(OC)c(OC)c6)[nH]c5c4)[nH]c3c2)CC1`, the growth was -25.1% (active). For the molecule `CCNC(=O)Oc1ccc[nH]c1=O`, the growth was 94.1% (inactive).

On to `C=C(C)[C@@H]1CC[C@]2(C)[C@H](CC=C3[C@@H]4CC(C)(C)CC[C@]4(C(N)=O)CC[C@]32C)[C@@]1(C)CCC#N`, for which the growth was 16% (inactive). Take `COc1cc(NCc2ccc3nc(N)nc(N)c3c2C)cc(OC)c1OC` (tested in a mixture with another compound): the growth was 25.7% (inactive). On to `O=C(Nc1c(Cl)cccc1Cl)Oc1cccc2cccnc12`, for which the growth is -5.41% [100 µM] (active). `COc1cc(-c2cc(/C=C3\C(=O)Nc4cc(Cl)ccc43)[nH]n2)cc(OC)c1OC`: the growth is -34.9% (active).
